Screening data as filed in PubChem.
UGM FP inh: blocks M. tuberculosis UGM enzyme. P9WIQ1. purified UGM, fluorescence polarization probe displacement. inhibition, % at 10 µM. 0.06% of 320,000 active. AID 504406; in the data active = inhibition above about 10%, passing the limit was not always enough
FBA Mtb inh: inhibits M. tuberculosis FBA enzyme; inhibition, % at 1 µM; P9WQA3; purified M. tuberculosis FBA, fluorescence read-out; 2.3% of 360,000 active
Target sequence (P9WQA3 whole entry, looked up): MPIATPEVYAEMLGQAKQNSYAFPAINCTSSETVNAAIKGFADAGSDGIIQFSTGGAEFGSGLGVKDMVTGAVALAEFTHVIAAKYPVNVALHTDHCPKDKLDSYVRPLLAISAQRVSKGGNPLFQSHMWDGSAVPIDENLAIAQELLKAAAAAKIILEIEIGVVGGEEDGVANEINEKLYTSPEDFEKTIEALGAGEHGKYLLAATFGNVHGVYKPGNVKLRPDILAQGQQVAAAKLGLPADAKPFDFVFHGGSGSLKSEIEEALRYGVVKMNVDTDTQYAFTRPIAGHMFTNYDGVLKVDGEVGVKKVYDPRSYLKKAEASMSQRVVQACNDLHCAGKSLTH
Rv3671c protease: Rv3671c (M. tuberculosis) protease inhibition | inhibition, % at 5.96 µM | AID 2606 | 0.048% of 320,000 active | P9WHR9; in the data active = inhibition above about 38%;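 also: extracellular domain of Rv3671c used as enzyme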
Mtb bLac sens: beta-lactam sensitization of Mtb H37Rv; M. tuberculosis H37Rv growth with meropenem, percent inhibition; inhibition, % at 25 µM; 0.27% of 330,000 active; AID 434955; call rule not given here;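 also: growth measured after seven days incubation then overnight dye step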
GDH-TPI counter-1: GDH-TPI coupled enzyme inhibition counter-screen; 1.2% of 360,000 active; inhibition, % at 4.8 µM; GDH-TPI coupled enzyme counterscreen, NADH absorbance; in the data active = inhibition above about 30%
FadD28 FP inh: M. tuberculosis FadD28 bisubstrate binding inhibition; FadD28 bisubstrate probe binding, fluorescence polarization; inhibition, % at 12.5 µM; 0.22% of 360,000 active; AID 588549; in the data active = inhibition above about 8.5%, passing the limit was not always enough
Mtb FBA inh conf: Mtb FBA inhibition, confirmed; AID 651616; inhibition, % at 1 µM; purified M. tuberculosis FBA, fluorescence read-out; shares compounds with FBA Mtb inh; 78% of 5,600 active
GDH-TPI counter-2: counter-screen for M. tuberculosis FBA inhibitors: GDH-TPI coupled enzyme inhibition; shares compounds with FBA Mtb inh; GDH-TPI coupled enzyme counterscreen, fluorescence; inhibition, % at 1 µM; 81% of 5,600 active; AID 652141; in the data active = inhibition above about 10%
Hits are given with their value. In the library only some 3.7% were active in any assay of this set; here they are far more common. Rule as the data show it, unless noted: active = inhibition above about 27%; inactive = the rest.

Results for CCC(=O)Oc1c(C(=O)CC)cc2c(C)cc(=O)oc2c1C ?
UGM FP inh: inactive; FBA Mtb inh: inactive; Rv3671c protease: inactive; Mtb bLac sens: inactive; GDH-TPI counter-1: inactive; FadD28 FP inh: inactive

What do the screens show for `COc1ccc(-c2c[n+]3c4n2CCCCC4=C(c2ccccc2)C3)cc1`?
FBA Mtb inh: 106; Rv3671c protease: inactive; Mtb bLac sens: inactive; GDH-TPI counter-1: inactive; FadD28 FP inh: inactive; Mtb FBA inh conf: inactive; GDH-TPI counter-2: inactive

Results for O=c1[nH]c2ccccc2nc1-c1cccs1 ?
UGM FP inh: inactive; FBA Mtb inh: 103.9; Rv3671c protease: inactive; Mtb bLac sens: inactive; GDH-TPI counter-1: inactive; FadD28 FP inh: inactive; Mtb FBA inh conf: 142.6; GDH-TPI counter-2: 106.6

What do the screens show for `COc1ccc(-c2ccc(/C=N/NC(=O)Cc3nnc(N)s3)o2)cc1Cl`?
UGM FP inh: inactive; FBA Mtb inh: 29; Rv3671c protease: inactive; Mtb bLac sens: inactive; GDH-TPI counter-1: 38; FadD28 FP inh: inactive; Mtb FBA inh conf: 54; GDH-TPI counter-2: 30

What do the screens show for `Cc1ccnc(NC(=O)CCC(=O)N(CC(=O)NC2CCCCC2)Cc2ccccc2)c1`?
UGM FP inh: inactive; FBA Mtb inh: inactive; Rv3671c protease: inactive; Mtb bLac sens: inactive; GDH-TPI counter-1: inactive; FadD28 FP inh: inactive

How did Nc1cc(-c2nc3ncccc3o2)ccc1Cl do in these assays?
UGM FP inh: inactive; FBA Mtb inh: 38; Rv3671c protease: inactive; Mtb bLac sens: inactive; GDH-TPI counter-1: inactive; FadD28 FP inh: inactive; Mtb FBA inh conf: 87; GDH-TPI counter-2: 71

How did CCOC1=C2[C@@H](CN(S(=O)(=O)c3ccc(C)cc3)[C@H]2c2ccccc2Cl)[C@H]2C(=O)N(Cc3ccccc3)C(=O)[C@H]2C1 do in these assays?
FBA Mtb inh: inactive; FadD28 FP inh: inactive

What do the screens show for `CCOc1ccc(-c2nnc(-c3cccs3)o2)cc1`?
UGM FP inh: inactive; FBA Mtb inh: 75; Rv3671c protease: inactive; Mtb bLac sens: inactive; GDH-TPI counter-1: inactive; FadD28 FP inh: inactive; Mtb FBA inh conf: 54; GDH-TPI counter-2: 46

Results for Cc1c(Cc2ccccc2)c(=O)oc2cc(OCc3nn[nH]n3)ccc12 ?
UGM FP inh: inactive; FBA Mtb inh: 83; Rv3671c protease: inactive; Mtb bLac sens: inactive; GDH-TPI counter-1: inactive; FadD28 FP inh: inactive; Mtb FBA inh conf: inactive; GDH-TPI counter-2: inactive

How did Cc1ccccc1/C=N/N=C1/NC(=O)CCS1 do in these assays?
UGM FP inh: inactive; FBA Mtb inh: 29; Rv3671c protease: inactive; Mtb bLac sens: inactive; GDH-TPI counter-1: 32; FadD28 FP inh: inactive; Mtb FBA inh conf: 128; GDH-TPI counter-2: 90

Results for CCCCN1C(=O)C(CC(=O)NC2CCCCC2)CC(C(=O)N(C(C)C)C(C)C)=C1C (stereo not drawn) ?
FBA Mtb inh: inactive; GDH-TPI counter-1: inactive; FadD28 FP inh: inactive

Results for CC(=O)Nc1ccc2nc(-c3cccn3C)[nH]c2c1 ?
UGM FP inh: inactive; FBA Mtb inh: inactive; Rv3671c protease: inactive; Mtb bLac sens: inactive; GDH-TPI counter-1: inactive; FadD28 FP inh: inactive

What do the screens show for `CN(CCCC(=O)O)c1ccc(N=Nc2ccc([N+](=O)[O-])cc2)cc1`?
UGM FP inh: inactive; FBA Mtb inh: inactive; Rv3671c protease: inactive; Mtb bLac sens: inactive; GDH-TPI counter-1: inactive; FadD28 FP inh: inactive

Results for CC1(C(=O)Nc2cccc3cccnc23)CCN1Cc1cccc2c1OCO2 (stereo not drawn) ?
FBA Mtb inh: inactive; GDH-TPI counter-1: inactive; FadD28 FP inh: inactive

How did COc1ccc(/C=C(\C#N)c2nc3ccc(C)cc3[nH]2)cc1Oc1ccc(C(F)(F)F)cc1[N+](=O)[O-] do in these assays?
UGM FP inh: inactive; FBA Mtb inh: inactive; Rv3671c protease: inactive; Mtb bLac sens: inactive; GDH-TPI counter-1: inactive; FadD28 FP inh: inactive

What do the screens show for `Cc1c(/C(O)=C2\C(=O)C(=O)N(CCCN(C)C)C2c2ccco2)cnn1-c1ccccc1` (stereo not drawn)?
FBA Mtb inh: inactive; GDH-TPI counter-1: inactive; FadD28 FP inh: inactive

How did Cc1cc(C)n2cc(CSc3nncn3C)nc2n1 do in these assays?
UGM FP inh: inactive; FBA Mtb inh: 48.8; Rv3671c protease: inactive; Mtb bLac sens: inactive; GDH-TPI counter-1: inactive; FadD28 FP inh: inactive; Mtb FBA inh conf: inactive; GDH-TPI counter-2: inactive

How did CCCC(=O)Nc1ccc2c(c1)nc1n2CCN(CCOC)C1 do in these assays?
UGM FP inh: inactive; FBA Mtb inh: 33; Mtb bLac sens: inactive; GDH-TPI counter-1: inactive; FadD28 FP inh: inactive; Mtb FBA inh conf: active; GDH-TPI counter-2: 179

Results for COc1cccc(N2CCN(C(=O)c3cc4c(s3)-c3ccccc3OC4)CC2)c1 ?
UGM FP inh: inactive; FBA Mtb inh: inactive; Rv3671c protease: inactive; Mtb bLac sens: inactive; GDH-TPI counter-1: inactive; FadD28 FP inh: inactive

How did Clc1ccc(-c2cnn3c(-c4ccncc4)ccnc23)cc1 do in these assays?
UGM FP inh: inactive; FBA Mtb inh: inactive; Rv3671c protease: inactive; Mtb bLac sens: inactive; GDH-TPI counter-1: inactive; FadD28 FP inh: inactive

Results for CCCCNc1c(-c2ccc(-c3ccc(OC)cc3)c(OC)c2)nc2ccccn12 ?
FBA Mtb inh: 73; Rv3671c protease: inactive; Mtb bLac sens: inactive; GDH-TPI counter-1: inactive; FadD28 FP inh: inactive; Mtb FBA inh conf: 82; GDH-TPI counter-2: 59

What do the screens show for `O=C(Nc1ccc2nc([C@@H]3O[C@H](CO)[C@@H](O)[C@H](O)[C@H]3O)[nH]c2c1)NC(c1ccccc1)c1ccccc1`?
FBA Mtb inh: inactive; GDH-TPI counter-1: inactive; FadD28 FP inh: inactive

Results for NC(=O)CSC1=Nc2ccccc2C2=NC(c3ccccc3)C(=O)N12 (stereo not drawn) ?
UGM FP inh: inactive; FBA Mtb inh: 28.0; Rv3671c protease: inactive; Mtb bLac sens: inactive; GDH-TPI counter-1: inactive; FadD28 FP inh: inactive; Mtb FBA inh conf: 50.9; GDH-TPI counter-2: 43.0

How did CC(=O)c1c(C)[nH]c(C(=O)COC(=O)c2cccnc2Cl)c1C do in these assays?
UGM FP inh: inactive; FBA Mtb inh: inactive; Rv3671c protease: inactive; Mtb bLac sens: inactive; GDH-TPI counter-1: inactive; FadD28 FP inh: inactive

What do the screens show for `CCOc1ccc(NC(=O)CCC(=O)c2ccc(OC)cc2)cc1`?
UGM FP inh: inactive; FBA Mtb inh: inactive; Rv3671c protease: inactive; Mtb bLac sens: inactive; GDH-TPI counter-1: inactive; FadD28 FP inh: inactive

Results for COc1ccc(OC)c(/C=C/C(=O)Nc2cccc(S(=O)(=O)N3CCCC3)c2)c1 ?
UGM FP inh: inactive; FBA Mtb inh: 30; Rv3671c protease: inactive; Mtb bLac sens: inactive; GDH-TPI counter-1: inactive; FadD28 FP inh: inactive; Mtb FBA inh conf: 49; GDH-TPI counter-2: 43

What do the screens show for `COC(=O)COc1ccc2cc(-c3ccc(OC)cc3)c(=O)oc2c1`?
UGM FP inh: inactive; FBA Mtb inh: 44.0; Rv3671c protease: inactive; Mtb bLac sens: inactive; GDH-TPI counter-1: inactive; FadD28 FP inh: inactive; Mtb FBA inh conf: 188.1; GDH-TPI counter-2: 170.8

Results for NC(=O)N/N=C/c1ccc2cccc(OCc3ccccc3)c2n1 ?
UGM FP inh: inactive; FBA Mtb inh: 57.2; Rv3671c protease: inactive; Mtb bLac sens: inactive; GDH-TPI counter-1: inactive; FadD28 FP inh: inactive; Mtb FBA inh conf: 172.8; GDH-TPI counter-2: 138.2

How did COc1cccc(C(NC(C)=O)c2nc(-c3ccc4c(c3)OCO4)cs2)c1 (stereo not drawn) do in these assays?
FBA Mtb inh: inactive; GDH-TPI counter-1: inactive; FadD28 FP inh: inactive
